High-throughput results from PubChem BioAssay.
Most compounds without a hit are left out; they make up all but 3.4% or so of the library.
PAX8 reporter: inhibitors of PAX8 transcriptional activity in RMG-I cells. actives 1.2% (n = 360,000). AID 652154. RMG-I TPO-luciferase reporter, SteadyGlo, 24 h. inhibition, % at 12.6 µM;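 active means mean replicate inhibition at least 60% with every replicate also reaching 60%; inconclusive means only one of the two criteria is met; inactive means mean below 60% and not all replicates reaching 60%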;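 further: luciferase light reporting Pax8 driven TPO promoter activity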
LGR2 inh: blocks bursicon-induced cAMP signaling via Drosophila LGR2; HEK293 LGR2, CRE-luciferase, bursicon-stimulated, 4 h; actives 0.35% (n = 380,000); inhibition, % at 9.99 µM;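 active means drop in luminescence signal, shown as inhibition above about 50% in the replicate tests, limit read from the data, passing the limit was not always enough; inconclusive means probably only some replicates passing the limit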;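 further: agonist challenge used bursicon conditioned medium at about half maximal strength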
PGC1a acetyl inh: PGC1a acetylation modulation, inhibitor mode | U2OS PGC1a acetylation, AlphaScreen anti-acetyl-lysine; with virally co-expressed GCN5 acetyltransferase | AID 651687 | actives 0.17% (n = 350,000) | inhibition, % at 15.6 µM;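 active means every replicate shows inhibition of at least 40%; inconclusive means mean inhibition at least 40% but some replicate below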
rRNA inh HTS: inhibitors of bacterial rRNA selective over humanized ribosomes; actives 1.6% (n = 350,000); GFP signal change (wild-type ribosome), % (no concentration beside the values); E. coli WT GFP vs humanized-ribosome RFP mutants, fluorescence, 24 h; hits give low values; DMSO median 0, no signal -100;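 active means significant combined selectivity score with lowered wild-type GFP, culture density cut under 30%, mutant RFP and density less affected; inactive means any of these conditions unmet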
SIRT5 inh: sirtuin-5 (human) deacylase inhibition | AID 652115 | Q9NXA8 | inhibition, % at 15 µM | Purified SirT5, succinyl-peptide AMC, trypsin-coupled fluorescence | actives 1.1% (n = 330,000); in the data active means inhibition above about 15%; inconclusive means no clear call, values can overlap the other calls
Target sequence (Q9NXA8 whole entry, looked up): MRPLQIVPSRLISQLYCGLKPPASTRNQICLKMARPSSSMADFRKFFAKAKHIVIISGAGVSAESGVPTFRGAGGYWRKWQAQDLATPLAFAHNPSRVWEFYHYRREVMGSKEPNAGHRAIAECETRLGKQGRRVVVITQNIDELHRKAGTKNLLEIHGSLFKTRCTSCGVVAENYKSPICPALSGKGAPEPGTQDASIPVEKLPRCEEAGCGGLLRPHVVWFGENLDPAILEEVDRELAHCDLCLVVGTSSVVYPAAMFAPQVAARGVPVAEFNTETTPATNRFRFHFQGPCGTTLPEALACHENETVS
EWS-Fli inh: inhibitors of EWS/Fli oncoprotein transcriptional activity. inhibition, % at 12.6 µM. actives 0.67% (n = 350,000). AID 651661. A673 NR0B1-luciferase reporter, viability-normalised;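 active means mean inhibition of at least 50% after viability correction, with every replicate also passing that limit; inconclusive means mean reaches 50% but only one of two replicates passes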;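 further: firefly luciferase signal divided by Alamar Blue viability fluorescence both relative to DMSO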
A number is an active result; – = inactive; ? = inconclusive; · = not tested or not shown.

SMILES | PAX8 reporter | LGR2 inh | PGC1a acetyl inh | rRNA inh HTS | SIRT5 inh | EWS-Fli inh
C[C@H]1CN([C@@H](C)CO)C(=O)c2cccc(NC(=O)c3ccc(-c4nccs4)cc3)c2O[C@H]1CN(C)CC1CCCCC1 | – | – | – | – | – | –
COc1ccc(NC(=O)Nc2ccc3c(c2)C(=O)N([C@H](C)CO)C[C@@H](C)[C@@H](CN(C)Cc2ccc(C(F)(F)F)cc2)O3)cc1 | – | – | – | – | 21 | –
C=CCNC(=S)N(C)[C@H]1C[C@H]2c3cc(-c4ccccc4C)ccc3CCN2C[C@H]1[C@H](C)O | – | – | · | -30 | – | –
C[C@@H]1CN([C@H](C)CO)C(=O)c2cc(NC(=O)CCC(F)(F)F)ccc2O[C@@H](C)CCCCO[C@@H]1CN(C)C(=O)c1ccccc1 | – | – | – | – | – | –
CCC(=O)Nc1ccc2c(c1)OC[C@H](C)N(C(=O)CC1CC1)C[C@H](C)[C@@H](OC)CN(C)C2=O | · | – | – | – | – | –
O=C(N=C1SC2CS(=O)(=O)CC2N1c1ccc(F)cc1F)C1CC1 (stereo not given) | – | – | – | – | 17 | ·
C[C@@H]1CN([C@H](C)CO)C(=O)c2cc(NS(=O)(=O)c3ccccc3)ccc2O[C@@H]1CN(C)C(=O)Nc1ccc2c(c1)OCO2 | · | – | – | – | – | –
C[C@@H]1CCCCO[C@@H](CN(C)Cc2ccc(C(F)(F)F)cc2)[C@H](C)CN([C@H](C)CO)C(=O)c2cc(NC(=O)c3ccncc3)ccc2O1 | – | – | · | – | – | –
O=[N+]([O-])c1ccc(Sc2nc3ccccc3o2)c([N+](=O)[O-])c1 | · | 96.8 | – | – | – | 63.0
CCC(=O)N1CC(=O)N2[C@H](CO)[C@H](c3ccc(C#Cc4cccc(F)c4)cc3)[C@@H]2C1 | · | – | – | – | – | –
COc1ccc(NC(=O)/C(Cl)=C(/Cl)S(=O)Cc2ccc(Cl)cc2)cn1 (stereo not given) | 88 | 101 | 100 | – | – | 74
CCCS(=O)(=O)c1nc(S(=O)(=O)c2ccc(C)cc2)c(N2CCN(C)CC2)s1 | – | – | – | – | – | –
O=C(C[C@H]1C[C@H]2c3cc(NS(=O)(=O)c4ccc(F)cc4)ccc3O[C@H]2[C@@H](CO)O1)NCc1ccc(-c2ccccc2)cc1 | – | – | – | – | – | –
COc1ccccc1S(=O)(=O)N1CC[C@H]2[C@@H](CO)N(C)c3ccc(-c4ccc(C#N)cc4)cc3[C@H]21 | 107 | – | – | – | · | –
C[C@@H]1CN([C@H](C)CO)C(=O)Cc2cc(NC(=O)Nc3ccc(F)cc3)ccc2O[C@H]1CN(C)C(=O)Nc1ccc(C(F)(F)F)cc1 | 80.4 | – | – | – | · | –
CCN1CCN(c2sc(S(C)(=O)=O)nc2S(=O)(=O)c2ccc(C)cc2)CC1 | 71 | – | – | – | – | –
C/C=C/c1ccc2c(c1)O[C@@H](CN(C)Cc1ccccc1F)[C@H](C)CN([C@@H](C)CO)S2(=O)=O | · | – | – | – | 19 | –
Cn1c(/C(C#N)=C/c2cccc(O)c2)nc2ccccc21 | – | – | – | -24 | – | –
C[C@@H]1CN([C@H](C)CO)C(=O)Cc2cc(NC(=O)Cc3cn(C)c4ccccc34)ccc2O[C@@H]1CN(C)C | – | – | – | – | 26 | –
CC(C)NC(=O)N(C)C[C@@H]1Oc2ccc(NC(=O)CCC(F)(F)F)cc2C(=O)N([C@H](C)CO)C[C@H]1C | – | – | – | – | – | –
CCOc1ccc(/C=N/NC(=O)c2[nH]c3ccc(C)cc3c2C)cc1 | – | – | – | – | – | –
COC(=O)C[C@@H]1C=C[C@H](NS(=O)(=O)c2ccccc2F)[C@H](CO)O1 | – | – | – | – | – | –
NC(N)=NN=C(c1ccc(F)cc1)c1ccc(C(F)(F)F)cc1 | 95 | ? | – | – | · | –
C[C@H]1CN([C@@H](C)CO)C(=O)c2cccc(NS(=O)(=O)c3cn(C)cn3)c2O[C@H]1CN(C)Cc1ccc(Oc2ccccc2)cc1 | · | – | – | – | 29 | –
COc1cc(CO)cc(Br)c1OCC(=O)Nc1cccc2ccccc12 | – | – | – | -23.9 | – | –
SMILES | PAX8 reporter | LGR2 inh | PGC1a acetyl inh | rRNA inh HTS | SIRT5 inh | EWS-Fli inh
O=C(Nc1cc(S(=O)(=O)N2CCCCC2)ccc1O)c1ccccc1NS(=O)(=O)c1ccc(F)cc1 | – | – | – | – | – | –
COc1cc(NC(=O)c2ccccc2Cl)c2ncccc2c1 | – | – | – | – | · | 58
O=C(O)c1ccc(-c2nc(-c3ccccc3)cs2)cc1 | – | – | · | -20.5 | – | –
CN(C)c1cc[n+](CC(=O)Nc2cccc([N+](=O)[O-])c2)cc1 | – | – | · | – | – | –
COc1ccc(Nc2nc(N)c([N+](=O)[O-])c(N3CCN(C)CC3)n2)cc1 | – | – | · | – | – | –
COc1ccc(NCC(O)Cn2c(C)c(C)c3ccccc32)cc1 (stereo not given) | – | – | – | -40 | – | –
Cc1ccc(C#N)c(SCc2cccc(Br)c2)n1 | – | – | – | · | – | –
C[C@H](CO)N1C[C@H](C)[C@@H](CN(C)S(=O)(=O)c2ccc(F)cc2)Oc2ccc(NC(=O)c3ccncc3)cc2CC1=O | – | – | – | – | – | –
O=C(/C=C/c1cccc([N+](=O)[O-])c1)c1ccco1 | – | – | · | – | – | 58
Fc1cccc(-c2cc3nc4c(c(NCc5ccco5)n3n2)CCCC4)c1 | · | – | – | -32.0 | – | –
COc1cccc(CC(=O)Nc2nc(-c3ccc(F)c(F)c3)cs2)c1 | – | – | – | – | – | –
Cc1cc(NC(=O)COC(=O)c2ccccc2S(=O)(=O)N(C)c2ccccc2)no1 | – | – | – | -32.6 | – | –
Cc1ccccc1OCCOC(=O)c1c(-c2ccccc2)noc1C | – | – | – | – | – | 58
O=[N+]([O-])c1cc([N+](=O)[O-])c(Oc2ccc(F)cc2)cc1NN1CCCCC1 | – | – | – | – | – | –
O=C1c2ccccc2C(c2nnnn2-c2ccc3c(c2)OCCO3)N1CCc1ccccc1F (stereo not given) | – | – | · | -34 | – | –
Cc1ccccc1CNC(=O)C1CCCN(c2nnc(C)c3c(C)n(-c4ccccc4)nc23)C1 (stereo not given) | 94.6 | – | – | – | – | –
O=C(C[C@@H]1CC[C@H](NC(=O)Nc2ccccc2F)[C@@H](CO)O1)NCc1ccc(-c2ccccc2)cc1 | – | – | – | – | – | –
O=C(Nc1ccc(N2CCOCC2)cc1)c1ccc([N+](=O)[O-])o1 | – | – | · | -19 | – | –
C/C=C/c1cnc2c(c1)C(=O)N([C@H](C)CO)C[C@@H](C)[C@H](CN(C)Cc1ccc(F)cc1)O2 | – | – | – | – | – | –
O=C(N/N=C/c1ccc(C(F)(F)F)cc1)c1ccc(O)cc1 | – | – | – | – | – | –
Cc1ccc(S(=O)(=O)Nc2ccc3c(c2)C(=O)N([C@H](C)CO)C[C@H](C)[C@H](CN(C)C(=O)Cc2ccccc2)OCCCC[C@H](C)O3)cc1 | – | – | – | – | 15.9 | –
CC(C)CCn1cnc2c(oc3nc4c(cc32)CCCC4)c1=O | – | 68 | – | – | – | –
COc1ccc2nc(N3C(=O)C(O)=C(C(=O)c4ccco4)C3c3ccc(C)o3)sc2c1 (stereo not given) | – | – | · | – | – | –
CCOC(=O)c1c(C)[nH]c(C)c1C(=O)COC(=O)c1cc(OC)cc(OC)c1 | – | – | – | – | – | –
C[C@H](O)[C@@H]1CN2CCc3c([nH]c4c(-c5ccccc5)cccc34)[C@@H]2C[C@@H]1N(C)C(=S)NCCc1ccccc1 | – | – | · | -30 | – | –
C[C@@H]1CN([C@@H](C)CO)S(=O)(=O)c2ccc(-c3cccc(F)c3)cc2O[C@H]1CN(C)C(=O)C1CC1 | – | – | – | – | · | –
